Results filed as inconclusive are left out. A call without a number means that no potency is given here. Values without a mark were called inactive. The source made the active and inactive calls. The call rests on the fitted dose curve; in most records, active means well fitted inhibition curve with a large enough effect; inconclusive means small, poorly fitted or top-dose-only effect; inactive means no such curve, though single readings can be large or run the other way. Numbered stars: 1 amine (or outer) side, 2 acyl side, 3 side chain; on linkers, the order of the positions; unused ones are H or OH. Square brackets hold non-standard residues; d marks the D form. Peptide text beside a SMILES is read from it. ξ: configuration not given here. X4 = O=C(C1CC2(c3ccc(O)cc3)c3ccccc3NC2N1[*:1])[*:2]; ξW = NC(Cc1c[nH]c2ccccc12)C(=O)O; ξY = NC(Cc1ccc(O)cc1)C(=O)O
Biological target: Nuclear receptor subfamily 1 group I member 3 (Homo sapiens) (UniProt Q14994)
Test: qHTS for Constitutive Androstane Receptor (CAR) Antagonist screened against the NCATS CANVASS Library (AID 1347372);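 on activity change, negative = inhibition: cells stimulated with 50 nM CITCO agonist so inhibition reflects antagonism; luciferase from CYP2B6 promoter reporter driven by hCAR in HepG2 cells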
Settings: HepG2-hCAR-CYP2B6 luciferase, CITCO-stimulated antagonist mode; series mostly up to 46.1 µM
Description: Natural products and their derivatives continue to be wellsprings of nascent therapeutic potential. However, many laboratories have limited resources for biological evaluation, leaving their previously isolated or synthesized compounds largely or completely untested. To address this issue, the Canvass library of natural products was assembled (https://tripod.nih.gov/canvass), in collaboration with academic and industry researchers, for quantitative high-throughput screening (qHTS) across a diverse set of cell-based and biochemical assays. The pure (>85% purity by liquid chromatography/mass spectrometry [LC/MS]) Canvass library of 346 natural products were submitted by 45 academic laboratories and companies around the world. We collected pure natural products to circumvent deconvolution and structure elucidation due to time and resource limitations. The library was formatted into 1536-well plates and evaluated in 50 qHTS (in an 11-pnt concentration series) bioassays with broad scope of disease-relevant mechanisms. The resulting data set from 50 different assays was then systematically analyzed to identify overall trends and specific natural products with interesting biological activities. Reported herein are the results of each individual qHTS and their corresponding assay protocol. The constitutive androstane receptor (CAR) is a nuclear receptor which regulates multiple drug metabolizing enzymes (DMEs) and transporters. Activating CAR will generally increase the transcription and subsequent translation of CYP2B6 and CYP3A4. These two DMEs represent about 50% of the drug metabolizing potential in the body. […] Recently, there have also been studies performed indicating CARs role in energy metabolism and cancer therapy. Therefore, inducing or inhibiting CAR's activity could have a potential effect on diabetes and/or cancer. National Center for Advancing Translational Sciences (NCATS), Rockville, MD National Institute of Health (NIH), Bethesda, Maryland
Material: A double-stable (hCAR and CYP2B6-2.2kb) transfected cell line, derived from human hepatoma (HepG2) cells, was utilized for the duration of the quantitative high-throughput screens. The HepG2-CYP2B6-hCAR cells suspended in DMEM culture medium supplemented with 10% FBS, 5 ug/mL blasticidin, 0.5 mg/mL geneticin, 100 U/mL penicillin and 100 ug/mL streptomycin. CAR Antagonist assay protocol: 1. In a 1536 well, tissue culture treated white solid bottom plates (Greiner Bio-One North America), 4 uL of engineered HepG2-hCAR-CYP2B6 cell solution (final concentration 2500 cells / well) was dispensed using the Multidrop Combi dispenser (Thermo Fisher Scientific). 2. The assay plates were incubated for 4hr at 37C, 5% CO2 to allow the cells to acclimate and attach. 3. Compounds were pin transferred (~23 nL volume) to the assay plates via Wako Pin-tool (Wako Automation, Richmond VA) equipped with a 1536 pin head. The compounds were transferred to columns 5-48 resulting in a final concentration ranging from 0.6nM to 92uM. 4. One uL of CITCO, was added using a Flying Reagent Dispenser to generate a final concentration of 50 nM CITCO inside each well. 5. The assay plates were incubated at 37C, 5% CO2 for 24hr. 6. To measure cell viability, 1 uL of CellTiter-Fluor (Promega) reagent was then added to the assay plates (column 1-48, rows 1-32). The assay plates were incubated for 1hr at 37C, 5% CO2. 7. A first readout of fluorescence signal was acquired via the ViewLux (PerkinElmer) plate reader using a FITC dichroic mirror, excitation 405/10 nm filter, and emission 540/25 nm filter; and using 65 light energy, 1 second exposure, and 2x binning settings. 8. To measure CAR activation, 4 uL of ONE-Glo reagent (Promega) was added to the assay plates (column 1-48, rows 1-32). The assay plates were further incubated at room temperature for 30 min. 9. A second readout of luminescence signal was acquired via the ViewLux plate reader using a clear emission filter, 10 second exposure, 2x binning settings. […]
Potency means the concentration at half of the fitted maximal effect.

Chain of Nuclear receptor subfamily 1 group I member 3 (Homo sapiens) (Q14994 whole entry, looked up): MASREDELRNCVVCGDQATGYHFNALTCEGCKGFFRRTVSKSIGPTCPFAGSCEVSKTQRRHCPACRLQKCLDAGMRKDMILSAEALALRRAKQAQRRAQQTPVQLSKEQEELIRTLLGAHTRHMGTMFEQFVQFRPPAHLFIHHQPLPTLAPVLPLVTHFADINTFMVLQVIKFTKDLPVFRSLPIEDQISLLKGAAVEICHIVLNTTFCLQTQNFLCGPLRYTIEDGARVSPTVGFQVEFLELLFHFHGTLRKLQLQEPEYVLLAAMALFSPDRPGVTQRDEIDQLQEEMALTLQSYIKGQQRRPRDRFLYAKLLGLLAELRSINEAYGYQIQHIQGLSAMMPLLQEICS

| Compound | Potency | activity change, negative = inhibition |
| --- | --- | --- |
| CCCCCCCCCCCCCCC[C@H](O)C[C@@H](O)C[C@@H](O)C[C@@H](O)C[C@@H](O)C[C@H]1CC=CC(=O)O1 | 8.31 µM (active) |  |
| CO[C@@H]1[C@H](O)[C@@H](C)O[C@@H](OC[C@@H]2C(C)OC(=O)/C=C/[C@H](C)C(O[C@@H]3O[C@H](C)CC4(OC(=O)O[C@@H]4C)C3O)[C@@H](C)CC(C)C(=O)CC[C@H]3OC23)[C@@H]1OC (stereo not given in full) | inactive |  |
| CCCCCC[C@H](CCCCC[C@@H](O)C(N)=O)OC(=O)[C@@H]1CC=CN1C(=O)c1ccccc1O | inactive |  |
| C=C1C(=O)C[C@H]2C[C@@H]1[C@]2(C)CCC=C(C)C | inactive |  |
| O=c1cc(-c2ccc(O)cc2)oc2c([C@@H]3OC(CO)[C@H](O)[C@@H](O)[C@H]3O)c(O)cc(O)c12 (stereo not given in full) | inactive |  |
| C/C1=C\CC(=O)/C=C/C=C\c2csc(n2)[C@@H](C)NC(=O)C[C@@](S)([C@@H](C)C(=O)O)CC1 | inactive |  |
| CC[C@H](C)[C@H](NC(=O)C(Cc1ccc(O)cc1)NC(=O)C(Cc1c[nH]c2ccccc12)NC(=O)[C@H](C)N)C(=O)N1C(C(=O)NC(Cc2ccc(O)cc2)C(=O)O)CC2(c3ccc(O)cc3)c3ccccc3NC12 (stereo not given in full) (H-A[ξW][ξY]I[X4][ξY]-OH) | inactive |  |
| CC1C(=O)C23CCC1C[C@]21O[C@@H]2C(C)(C)C=CC(=O)[C@@]23COC1=O (stereo not given in full) | inactive |  |
| CCCCCCC[C@@H](C/C=C/CCC(=O)NCCc1c[nH]c2ccccc12)OC | inactive |  |
| CCCCCCCCCCCCCCCC(=O)OC/C=C(\C)CCCC(C)CC(C)C(C)C (stereo not given) | inactive |  |
| C=CC(=C)CC[C@]1(C)[C@H]2C[C@H](OC(=O)C(C)CC)C=C3[C@H](OC(C)=O)O[C@H](OC(C)=O)[C@@]32[C@H](OC)C[C@@H]1C (stereo not given in full) | 12.1 µM (active) |  |
| C=C1C[C@@]23C=CC(=O)[C@@](C)(CCCC(C)C(=O)O)[C@@H]2C[C@@H]1CC3 (stereo not given in full) | inactive |  |
| Cc1cc(O)cc2oc(C[C@H](C)O)cc(=O)c12 | inactive |  |
| CC(C)(Br)[C@@H](Cl)C[C@H](Br)[C@](C)(Cl)/C=C/Br | inactive |  |
| CNc1ccc(Cl)cc1C(=O)OC[C@]1(C)[C@H]2CC[C@]3(C)[C@@H](C[C@@H](OC)[C@H](C)[C@H]3C3=C(O)C(=O)OC3O)[C@]2(C)CC[C@H]1O (stereo not given in full) | inactive |  |
| CN1CCc2cc3c(c4c2[C@H]1[C@@H](O)c1ccccc1-4)OCO3 | inactive |  |
| CO[C@@H]1[C@H](O)[C@@H](C)O[C@@H](OC[C@H]2/C=C/C=C/C(=O)C(C)C[C@H](C)C(O[C@@H]3O[C@H](C)CC4(OC(=O)O[C@@H]4C)C3O)[C@@H](C)/C=C/C(=O)OC2C)[C@@H]1OC (stereo not given in full) | inactive |  |
| C1=C2CCCN[C@@H]2[C@@H]2CCN3CCCC[C@@H]3[C@H](C1)C2 | inactive |  |
| CC[C@@H]1C[C@@]2(CC)OC(=O)[C@@]3(CC)OC(=O)[C@@H]1[C@@H]23 | inactive |  |
| C=C1C[C@@]23C=CC(=O)[C@@](C)(CCC(=O)Nc4c(O)ccc(C(=O)O)c4O)C2C[C@@H]1CC3 (stereo not given in full) | inactive |  |

| Compound | Potency | activity change, negative = inhibition |
| --- | --- | --- |
| C[C@@H]1O[C@@H](O[C@@H]2[C@@H](O)[C@H](O[C@@H]3[C@@H](O)[C@@H](O)C(O[C@H]4[C@H](OC(=O)[C@]56CCC(C)(C)C[C@H]5C5=CCC7[C@@]8(C)C[C@H](O)[C@H](O[C@@H]9C[C@H](CO)[C@@H](O)[C@H](O)[C@H]9O)[C@@](C)(CO)C8[C@H](O)C[C@@]7(C)[C@]5(C)CC6)OC[C@H](O)[C@@H]4O)O[C@H]3C)OC[C@H]2O)[C@H](O)[C@H](O)[C@H]1O (stereo not given in full) | inactive |  |
| CC1(C)C=Cc2c(ccc3c2OC[C@@H](c2ccc(O)cc2O)C3)O1 | inactive |  |
| CC(=O)O[C@H]1CC[C@@]2(C)C(CC[C@]3(C)C2CC=C2C4CC(C)(C)CC[C@]4(C)CC[C@]23C)C1(C)C (stereo not given in full) | inactive |  |
| C=C1C[C@@]23C=CC(=O)[C@@](C)(CCC(=O)Nc4c(O)ccc(C(=O)O)c4O)C2C[C@@H]1C(O)C3 (stereo not given in full) | inactive |  |
| CC1=CC[C@@]2(C[C@@H]1O)[C@@H](C(=O)O)CC[C@H]2C(C)C | inactive |  |
| CC(C)=CCC/C(C)=C/Cc1c(O)c(CC=C(C)C)c(O)c2c(=O)c3cc(O)ccc3oc12 | inactive |  |
| CS/C=C/C(N)=O | inactive |  |
| O=Cc1ccc2n1C[C@@]1(C[C@H](O)[C@H](O)CO1)OC2 | inactive |  |
| O=C1C[C@@H](c2ccc(O)c(-c3c(O)cc(O)c4c3O[C@H](c3ccc(O)cc3)CC4=O)c2)Oc2cc(O)cc(O)c21 | inactive |  |
| COc1cc(O)c2c3c(c(O)cc(C)c13)C(=O)OC2 | inactive |  |
| C[C@@H]1C[C@H]2C[C@]3(CCCCN3C)[C@@H]3C[C@H]2[C@H](C1)N(C)C3 | inactive |  |
| COc1ccc2cc(NC(=O)C3=NO[C@H]4[C@H](O)C=C[C@@H](Cl)[C@@]4(O)C3)c(=O)oc2c1OC | inactive |  |
| O=C(O)[C@@]12COC3(O)C1CCN1CC[C@H]3[C@@H]1c1c2[nH]c2ccccc12 | inactive |  |
| CC12C[C@]3(O)O[C@@H](O1)[C@]1(COC(=O)c4ccccc4)[C@@H]3CC21OC1OC(CO)C(O)C(O)C1O (stereo not given in full) | inactive |  |
| C[C@@H]1O[C@@H](Oc2c(-c3ccc(O)cc3)oc3cc(O)cc(O)c3c2=O)[C@H](O)[C@H](O)[C@H]1O | inactive |  |
| C[C@]12CC[C@]3(C1)[C@H](CC2=O)CC(OC(=O)c1ccccc1)[C@H]1[C@@](CO)(C(=O)O)CCC[C@@]13C (stereo not given in full) | inactive |  |
| COc1ccc(/C=C2\COc3cc(O)ccc3C2=O)cc1 | inactive |  |
| COc1ccc2oc3c(OC)c(OC)c(OC)c(OC)c3c(=O)c2c1 |  | 22.2% [at 9.19 µM] |
| OCc1ccc2ocnc2c1 | inactive |  |
| C[C@@H]1C(=O)[C@]23CC[C@H]1C[C@]21O[C@H]2C(C)(C)C=CC(=O)[C@]23COC1=O | inactive |  |
